# Assay outcomes from PubChem BioAssay.
# RE007 growth inh – less growth of the S. pombe RE007 Vpr strain; S. pombe RE007 Vpr strain, BacTiter-Glo ATP luminescence, 24 h; Potency, µM (titrated, usually from 92.2 µM), inactives show at the highest dose activity change, negative = less growth, usual class: inhibitors; 0.21% of 360,000 active; AID 651644; active means well fitted falling curve with a large enough effect; inconclusive means small, poorly fitted or top-dose-only effect; inactive means no such curve, though single readings can be large or run the other way; further: potency means the concentration at half of the fitted maximal effect; on the % scale 0 is the no-effect control and ±100 the full control effect; nearly all actives have a fitted effect of over 50% in size
#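 Fission yeast strain RE007, carrying one chromosomally integrated HIV-1 vpr copy, was seeded at OD 0.01 in PMG+AL medium with 23 nL pinned compound. After 24 h at 30 °C and 99% humidity, viability was read by BacTiter-Glo luminescence.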
# FBPA Giardia inh – Giardia lamblia aldolase inhibition; 0.71% of 290,000 active; Potency, µM (top dose mostly 59.6 µM), for inactives: at the top dose activity, negative = inhibition, most hits filed as inhibitors; purified Giardia FBPA; further: potency means the concentration at half of the fitted maximal effect; on the % scale 0 is the no-effect control and ±100 the full control effect; nearly all actives have a fitted effect of over 55% in size
# Target sequence (A8B2U2 whole entry, looked up): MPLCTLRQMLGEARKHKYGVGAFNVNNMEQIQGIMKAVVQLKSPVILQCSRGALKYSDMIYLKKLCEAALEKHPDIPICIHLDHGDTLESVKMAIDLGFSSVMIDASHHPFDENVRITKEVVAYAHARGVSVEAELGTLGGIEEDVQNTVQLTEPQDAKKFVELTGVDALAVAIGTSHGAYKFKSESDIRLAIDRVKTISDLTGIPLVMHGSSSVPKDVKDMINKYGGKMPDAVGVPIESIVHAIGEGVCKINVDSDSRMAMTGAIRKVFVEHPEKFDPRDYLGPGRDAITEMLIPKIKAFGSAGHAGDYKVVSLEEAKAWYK
#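 Giardia FBPA (40 nM reagent) was preincubated 10 min at RT with compound (up to 57.5 uM final), then substrate plus GAPDH/TPI/NAD/arsenate coupling system with diaphorase/resazurin was added; resorufin fluorescence (525/598 nm) was read after 20 min.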
# Tb PYK inh – T. brucei pyruvate kinase inhibition. 0.12% of 410,000 active. TbPYK enzyme, Kinase-Glo Plus ATP luminescence, 45 min. AID 624173. Potency, µM (top dose mostly 76.8 µM), for inactives: top-dose activity, negative = inhibition, usual class: inhibitors. Q57TT1; further: potency means the concentration at half of the fitted maximal effect; on the % scale 0 is the no-effect control and ±100 the full control effect; nearly all actives have a fitted effect of over 50% in size
#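 T. brucei PYK with substrate was exposed to pin-transferred compounds across a concentration series, then started with 130 uM ADP (final). After 45 min at room temperature, Kinase-Glo Plus luminescence was read, normalized and curve-fitted.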
# Shiga inhibitor – Shiga toxin inhibition; inhibition, % at 38.7 µM; Vero cells, Shiga toxin protein synthesis inhibition reporter; 9.2% of 290,000 active; in the data active means inhibition mostly above about 28%, no sharp cut-off; inactive means mostly below about 43%; further: 0% is about no effect
# CHX counter – counter-screen for Shiga toxin inhibitors: cycloheximide protein synthesis inhibition | cell reporter, cycloheximide protein synthesis inhibition counterscreen | max response, % | 12% of 300,000 active | AID 2314; in the data active means max response mostly above about 13%, no sharp cut-off; inactive means mostly below about 14%; further: read at 38.3 µM for the half of the compounds with a filed dose; 0% is about no effect
# LmPK inh – blocks Leishmania mexicana pyruvate kinase activity | 0.37% of 290,000 active | Potency, µM (series often up to 57.5 µM), for inactives: at the top dose activity change, negative = inhibition, hits mostly inhibitors | Q27686 | purified LmPK, Kinase-Glo ATP luminescence, 1 h; further: potency means the concentration at half of the fitted maximal effect; on the % scale 0 is the no-effect control and ±100 the full control effect
#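 qHTS format; LmPK 0.1 nM; substrates PEP 0.5 mM and ADP 0.1 mM. One-hour room-temperature incubation, then coupled luciferase luminescence; 0.5 nM enzyme wells mark activation.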
# An asterisk follows results filed as active; i = inactive; ? = inconclusive; · = not tested or not shown; + = active, no number; [ ] = dose if it differs, or a comment. This is one part of a sample in which hits are shown more often than they occur. Unless noted, the call rests on the fitted dose curve; in most records, active means well fitted curve in the direction sought with a large enough effect; inconclusive means small, poorly fitted or top-dose-only effect, or another doubt; inactive means no such curve, though single readings can be large; an effect the other way counts as inactive or inconclusive.
SMILES,RE007 growth inh,FBPA Giardia inh,Tb PYK inh,Shiga inhibitor,CHX counter,LmPK inh
CN1CCN(C(=S)Nc2ccc(Cl)cc2Cl)CC1,-1%,0%,-2%,12,16*,7%
C/C(Cc1ccccc1)=N\NC(=O)c1ccc(F)cc1,-3%,25%,-4%,44,26*,-2%
CCCN(CCC)CCNC(=O)C1CCCN(S(=O)(=O)c2cccc3nsnc23)C1 (stereo not drawn),·,·,0%,·,·,·
CSc1ccccc1NC(=O)COc1ccccc1Cl,?,1%,-12%,132,51*,-1%
OCCC1CN(Cc2cnc(-c3ccc(Cl)cc3)nc2)CCN1C1CCCCC1 (stereo not drawn),-12%,2%,-2%,28*,16*,2%
Cc1cccc(C)c1OCc1cc(C(=O)N2CCC(c3ccccc3)CC2)no1,-2%,·,-10%,100*,41*,-2%
COc1ccccc1Nc1ncccc1C(=O)O,0%,-6%,4%,17,-1,-6%
O=C(Nc1cnn(Cc2ccc(Cl)cc2Cl)c1)c1noc2c1CCc1ccccc1-2,·,·,6%,·,·,·
O=C(COC(=O)c1ccc(O)cc1)NCCC1=CCCCC1,17%,9%,-3%,5,8,6%
CC1CCc2c(sc(NC(=O)CSc3nnc(-c4ccccc4)o3)c2C#N)C1 (stereo not drawn),·,-16%,5%,+,23*,1%
COc1ccc(-c2nnc(SCC(=O)Nc3ccc(C)c(C)c3)s2)cc1,·,·,1%,·,·,·
COc1ccc(-c2noc(C3CCCN(C(=O)c4ccccc4)C3)n2)cc1 (stereo not drawn),7%,4%,-6%,43*,32*,-2%
COc1ccc(NC(=O)c2nn(C)c3c2CS(=O)(=O)c2ccccc2-3)cc1Cl,·,·,0%,·,·,·
C/C=C(\C)[C@H](O)C[Si](C)(C)c1ccccc1,·,-1%,·,·,·,·
COc1ccc(/C=C2\SC(c3ccc(C)cc3)=NC2=O)cc1OC,0%,?,8.9µM*,3,9,?
COc1ccc(-c2nc3ccccc3o2)cc1OC,-7%,3%,-6%,36*,36*,-15%
O=C(CNC(=O)c1cccs1)N/N=C/c1c(F)cccc1Cl,-12%,·,-6%,37*,16*,1%
Cc1ccc(NC(=O)CS(=O)c2ccccc2N)c(C)c1 (stereo not drawn),8%,·,-5%,35,38*,-3%
O=C(COC(=O)CCSc1ccc(Cl)cc1)NCc1ccco1,1%,0%,-24%,53,19*,-1%
O=C(c1cc(COc2ccc(F)c(F)c2)on1)N1CCSCC1,0%,·,-4%,62*,47*,-4%
O=C(NCCc1ccccc1)c1ccc2nc(N3CCOCC3)sc2c1,10%,10%,1%,14,12*,-3%
O=C(O)c1sccc1S(=O)(=O)Nc1ccc(Cl)cc1,·,-4%,·,·,·,·
COc1cc(/C=N/NC(=O)c2cccs2)ccc1OCc1ccccc1,1%[3.69 µM],-2%,·,53*,28*,1%
CC(C)(C)NC(=O)Cn1nnc(-c2ccc(OCc3c(F)cccc3Cl)cc2)n1,-19%,9%,-18%,33,13*,3%
CCOC(=O)C1=C(O)/C(=C\c2sccc2C)N=C1C,-8%,-7%,-3%,33,2,0%
SMILES,RE007 growth inh,FBPA Giardia inh,Tb PYK inh,Shiga inhibitor,CHX counter,LmPK inh
CCC(=O)Nc1ccc(CC)cc1-c1nc2ccccc2n(CC(=O)c2ccc(OC)cc2)c1=O,·,·,-2%,·,·,·
Cn1cc(SCC(=O)Nc2nc3ccccc3s2)c2ccccc21,-24%,-12%,-12%,24,29*,6%
O=C(OCC(=O)c1cccs1)c1ccc(NC(=O)c2ccco2)cc1,5%,0%,-9%,123,59*,4%
COc1ccc(-n2nnc(-c3nsc(NC(=O)c4cccs4)n3)c2C)cc1OC,·,·,1%,·,·,·
CC1=NN(c2ccc([N+](=O)[O-])cc2)C(=O)/C1=C\N(C)C,6.3µM*,0%,-19%,18,22*,16µM*
Nc1cc(-c2ccccc2)c[nH]c1=O,·,·,·,25,4,·
Cc1nc2c([nH]c3ccc(Br)cc32)s1,-12%,-2%,1%,22*,15*,-7%
Cc1ccc2c(=O)cc(C(=O)Nc3ccc(S(=O)(=O)N4CCC(C)CC4)cc3)oc2c1C,·,·,0%,·,·,·
F/C(COc1ccc2c(c1)[nH]c1ccccc12)=C1/CN2CCC1CC2,·,0%,-8%,57*,36*,·
Cc1ccc(NC(=S)NNC(=O)c2ccco2)cc1,15%,0%,-11%,66*,31*,-3%
Cc1ccc(-n2c(C)nn(CCOc3ccccc3)c2=O)cc1,12%,2%,-7%,67*,35*,-6%
COc1ccc(OCC(=O)NC2CC(=O)N(c3cccc(OC)c3)C2)cc1 (stereo not drawn),·,·,5%,·,·,·
COc1ccc(CNc2ncc(-c3ccc(F)cc3)n2C)c2ccccc12,3%,?,18%,-3,-2,-7%
O=C(N/N=C/C(Cl)=C/c1ccccc1)c1ccccn1,-19%,-1%,1%,76*,33*,?
CC(=O)Nc1ccc(C(=O)/C=C/c2ccco2)cc1,-28%,-21%,-17%,-7,-1,1%
O=S(=O)(N/N=C/c1ccc2c(c1)OCCO2)c1ccccc1,1%,-7%,9%,60,20*,0%
CCOc1ccc(-n2c(=O)c3c(C)c(C)sc3n(CC(=O)Nc3ccc(CC)cc3)c2=O)cc1,·,·,-1%,·,·,·
CCC(C)n1c(=N)c(C(=O)NCc2ccco2)cc2c(=O)n3cc(C)ccc3nc21 (stereo not drawn),·,·,4%,·,·,·
COCCN=C1OC(=O)N2C(=O)C3=C4C(C[C@H]5C(=O)N(c6ccccc6)C(=O)[C@H]5[C@H]4[C@@]12Cc1ccccc1)[C@H]1C(=O)N(c2ccccc2)C(=O)[C@H]1[C@H]3C (stereo partly drawn),·,-1%,·,·,·,·
c1ccc(CN2CCN(C3=Nc4cccc5cccc3c45)CC2)cc1,5%,-25%,4%,48,18*,0%
N#CCCn1cnc2c1NC=NC2Cl (stereo not drawn),·,0%,·,·,·,·
COc1ccc2c3c1OC1C(O)C=CC4[C@@H](C2)NCC[C@]314 (stereo partly drawn),·,·,-4%[157 µM],·,·,·
Cc1ccc(NC(=O)CN2C(=O)CCc3cc(S(=O)(=O)N4CCOCC4)ccc32)c(C)c1,·,·,4%,·,·,·
